About 83,000 compounds went through this panel and 20% of them were active in at least one assay; those are over-represented in the sample as a whole.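 Cells were grown in 96-well plates and exposed to the test compound at a single concentration for 48 hours; results are reported as percent growth, with values below 10 considered active.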 Unmarked numbers belong to inactive results. The source made the active and inactive calls.
The molecules below were run on MDA-MB-468 breast (assay: NCI-60 one-dose screen, 48 h (100 = growth as untreated, 0 = no growth, -100 = all killed)). Conditions: 10 µM unless noted.

Compound	growth
COc1ncc(-c2ccc3ncnc(Nc4cccc(Cl)c4)c3c2)cc1N(S(C)(=O)=O)S(C)(=O)=O	-3.15% (active)
CCCCNCC(O)c1cc(-c2ccc(C(F)(F)F)cc2)nc(-c2ccc(C(F)(F)F)cc2)c1 (stereo not given)	-87.9% (active)
COc1ccc(/C=C/C(=O)c2ccc(NC(=O)CSc3nnc(-c4ccc(OC)c(OC)c4)n3-c3ccccc3)cc2)cc1	60.2%
N[C@H](CS)C(=O)O	93.1%
Cc1cc(O[C@@H]2O[C@@H](C)[C@H](O)[C@@H](O)[C@H]2O)c2c3c(c(O[C@@H]4O[C@@H](C)[C@H](O)[C@@H](O)[C@H]4O)cc2c1)C(=O)c1c(O)cccc1C3=O	67.5%
CCCCCCCCCCCCCCCCCCOc1ccccc1CC(=O)OCC[N+]1(C)CCOCC1	51.9%
C=CCOC(=O)C1=C(C)NC2=C(C(=O)CC(C)(C)C2)C1c1ccc(OC)cc1 (stereo not given)	110%
COc1cc(/C=N/n2c(CN3CCOCC3)nc3ccccc3c2=O)cc(OC)c1OC	109%
Cc1nc2sc(C(=O)Nc3ccccc3)c(N)c2cc1C(=O)c1ccc(C(F)(F)F)cc1	107%
O=C(Nc1ccc(N2CCNCC2)cc1)c1[nH]ncc1Nc1cc(C2CC2)ncn1	49.2%
CC(C)CSc1ncnc2nc[nH]c12	104%
NC(=S)N/N=C\c1nccc2c(N)cccc12	-18.6% (active)
CCN1CCN(Cc2ccc(C(=O)Nc3nc4ccc(Oc5ccnc(C(=O)NC)c5)cc4s3)cc2C(F)(F)F)CC1	36.1%
Fc1ccc2[nH]c3c(NCCCN4CCOCC4)ncnc3c2c1	73.2%
COc1cc2c(c(OC)c1OC)C(=O)N[C@@H]1[C@@H](O)[C@@H](O)[C@H](O)C[C@@H]21	102%
c1csc(C2=NN3C(C2)c2ccccc2OC3c2ccncc2)c1 (stereo not given)	103%
CCN(C(=O)CN1CCN(c2cc3c(cc2F)c(=O)c(C(=O)O)cn3C2CC2)CC1)c1nc(-c2ccc(OC)cc2)cs1	60.9%
CCOC(=O)c1ccc(Nc2ncnc3ccc(NC(=O)c4ccccc4)cc23)cc1	88.9%
O=C1/C(=C/c2ccc([N+](=O)[O-])cc2)SC(=Nc2ccccc2)N1Nc1ccccc1	87.8%
COc1cc2c(cc1NC(=O)C(F)(F)F)-c1ccc(NC(=O)C(F)(F)F)cc1C2	58%

Compound	growth
CCOC(=O)c1ccc(NC(=O)CCCN(CC)CC)cc1	115%
Nc1ccc(SSc2ccc(N)cc2)cc1	101%
COc1ccc2c(c1)C=C1CSCC3=Cc4cc(OC)ccc4OC13O2	21.3%
N#Cc1c(NC(=O)NCc2ccccc2)sc2c1CCCC2	-33.5% (active)
COc1ccc(C(=O)c2c(N)nc3n2CCCC3)cc1OC	97.7%
Nc1ccc(-c2ccc(N)c(Br)c2)cc1Br	19.8%
O=C1Nc2ccccc2/C1=C\c1nc(-c2ccccc2F)n2ccccc12	8.76% (active)
CCCCCCCCCCCCCCCCCc1nccn1CCO	91.5%
Cn1cc(-c2cc(N)n3nc(-c4cn(C)c5ccc(Br)cc45)cc3n2)c2cc(Br)ccc21	97.9%
CCNCc1ccc(O)c2ncccc12	54.6%
Nc1ncnc2nc(Br)[nH]c12	102%
NC(=O)Cc1nc(O)cc(=O)[nH]1	111%
COCCn1cc(-c2nc(-c3cn(CCOC)c4ncccc34)cs2)c2ccccc21	-17.4% (active)
COC(=O)c1c(C)nc(Nc2nc3ccccc3s2)nc1-c1ccc(Cl)cc1Cl	104%
CC(C)/C=N/NC(N)=S	19.3%
COc1cc(CCn2nnc3c(NCCCCO)ncnc32)cc(OC)c1	93.5%
O=C1/C(=C/c2ccc(O)cc2)Oc2ccc(Cl)cc21	131%
CCCCC[C@H](O)C/C=C1/C(=O)C=C[C@@H]1C/C=C\CCCC(=O)OC	64.6%
Cn1cc(-c2nonc2-c2c[nH]c3ccc(Br)cc23)c2cc(Br)ccc21	21%
Cc1nc2ncc(-c3ccc4ncnc(NCc5ccccc5)c4c3)cc2[nH]1	11.1%

— PubChem BioAssay (NCI)
